# Measured values: PubChem BioAssay (Tox21)
# A number with no mark means an inactive call. The source made the active and inactive calls. Calls come from the whole dose curve; as a rule, active = well fitted curve in the direction sought with a large enough effect in the repeat runs; inconclusive = weak or mixed curves; inactive = flat fitted curve, though single readings scatter.
# Experiment: qHTS assay to test for compound auto fluorescence at 590 nm (red) in HepG2 cells (AID 720674)
# Details: HepG2 autofluorescence, red 540/590 nm, 1 h; series mostly up to 91.3 µM; fluorescence, relative to Rose Bengal: at the top concentration
# From the text: U.S. Tox21 Program National Center for Advancing Translational Sciences [NCATS] NIH Chemical Genomics Center [NCGC] U.S. Environmental Protection Agency [EPA] National Institutes of Environmental Health Sciences [NIEHS] National Toxicology Program [NTP] U.S. Food and Drug Administration [FDA] Tox21 Assay Overview: Compound auto fluorescence often interferes with screening of the compound library against various biological targets and signaling pathways. Some of these compounds may have fluorophoric properties. Such properties may interfere with the assay outputs resulting in false positives and/or negatives. To decrease such complications and ensure the compound activities are relevant in terms of biological response, the Tox21 10K compound library was screened for auto fluorescence. From the fluorophores used as reporter signals in our screening assays, the auto fluorescence equivalencies of compounds against three fluorophores have been evaluated: Triamterene, Fluorescein and Rose Bengal sodium for blue, green and red fluorescence, respectively. The fluorescence intensities were measured using Excitation/Emission wavelengths at 405/460nm, 485/535nm and 540/590nm for blue, green and red labels, respectively. This assay includes the red fluorescence data.
# Tox21 Assay Protocol Summary: 2,000 HepG2 cells in 5 uL of culture medium (MEM containing 10% FBS) per well were dispensed into black wall/clear bottom 1536-well plates using a Multidrop Combi Dispenser (ThermoFisher Scientific, Waltham, MA). The assay plates were incubated overnight at 37 C to allow cell attachment to the well bottom, followed by the transfer of 23 nL compound or DMSO vehicle by a pintool work station (Kalypsys , San Diego, CA). After the assay plates were incubated for 1 hr at 37 C and 5% CO2, fluorescence intensities in the assay plates were measured by an Envision (PerkinElmer, Shelton, CT) plate reader using three labels for measuring blue, green and red fluorescence at […] 460, 535 and 590 nm respectively.
# % is set by controls: 0 for no effect and ±100 for the full control effect.
SMILES,"fluorescence, relative to Rose Bengal",outcome
Cc1ccc(O)c([N+](=O)[O-])c1,-0.172% [at 95.7 µM],
Cc1ccc2ccccc2n1,-0.0429%,
CCCCNCC,0.0938%,
CN(C)CCCN(C)C,-1.07% [at 3.72 µM],
Cc1ccc(N)nc1,-0.158%,
C[Si](C)(C)O[Si](O)(O)O,0.244%,
C=CC(C)(CCC=C(C)C)OC(=O)C(C)C (stereo not given),-0.0427%,
CC1=C(O)C(=O)CO1,-0.143%,
CC(C)(Sc1cc(C(C)(C)C)c(O)c(C(C)(C)C)c1)Sc1cc(C(C)(C)C)c(O)c(C(C)(C)C)c1,0.757% [at 18.6 µM],
Cc1ccc(OC(=O)CC(C)C)cc1,0.0746%,
CCCCCCCCCCCC(C)=O,-0.152%,
CC(C)C[P+](C)(CC(C)C)CC(C)C,0.37%,
BrCCOc1ccccc1,-0.113%,
C[C@@H]1CC[C@@]2(OC1)O[C@H]1C[C@H]3[C@@H]4CC[C@H]5C[C@@H](O)CC[C@]5(C)[C@H]4CC(=O)[C@]3(C)[C@H]1[C@@H]2C,-1.11% [at 18.6 µM],
Cc1cc(N)no1,-0.0067% [at 95.7 µM],
CCNC(=O)C(C)OC(=O)Nc1ccccc1 (stereo not given),0.0451%,
CC1(C)CC(N)CC(C)(C)N1,0.0207%,
CCCC(=O)OC,0.276%,
CC[C@@]1(c2ccccc2)NC(=O)N(C)C1=O,-0.207% [at 46 µM],
O=CN1CCCCC1,0.102%,

SMILES,"fluorescence, relative to Rose Bengal",outcome
CC(=O)OC/C=C(/C)CCC=C(C)C,-0.506%,
CN(C)CCc1c[nH]c2ccc(CS(=O)(=O)N3CCCC3)cc12,-0.41% [at 46 µM],
C[C@@H]1NC(=O)[C@@H](N)CNC(=O)[C@H](C2CCNC(N)=N2)NC(=O)/C(=C/NC(N)=O)NC(=O)[C@H](CNC(=O)C[C@@H](N)CCCN)NC1=O (stereo not given in full),,inactive
CCCCCCCCCCCCCCCC/C=C/C1CC(=O)OC1=O (stereo not given),-0.0361% [at 46 µM],
CCC(=O)OCCOc1ccccc1,0.0024%,
C[C@@H](CN1CC(=O)NC(=O)C1)N1CC(=O)NC(=O)C1,0.266% [at 46 µM],
Cc1ccccc1C#N,-0.0807%,
CCO/C=C1\N=C(c2ccccc2)OC1=O,0.498%,
O=C1CC2(CCCC2)CC(=O)N1CCNCC1COc2ccccc2O1 (stereo not given),0.405% [at 46 µM],
C/C=C(\C)C(=O)OC/C=C(\C)CCC=C(C)C,-0.0174%,
CCCCCCCCCCCCCC(=O)OCC,-0.0613%,
CC(C)OC(=O)C(C(=O)OC(C)C)=C1SC=CS1,-0.205% [at 46 µM],
N=C(N)N1CCc2ccccc2C1,-0.23% [at 46 µM],
C[C@H]1COc2c(C3(N)CC3)c(F)cc3c(=O)c(C(=O)O)cn1c23,-0.356% [at 46 µM],
O=C(CCBr)N1CCN(C(=O)CCBr)CC1,0.206% [at 46 µM],
CCO[Si](CC(C)C)(OCC)OCC,-0.0761%,
Cc1cc(C)c(N)c(Cl)c1,-0.0005%,
CC(=O)c1ccc2ccc3ccccc3c2c1,-0.276%,
COc1cc(OC)cc(OC)c1,-0.285% [at 46 µM],
Nc1cc(S(=O)(=O)O)ccc1O,-0.0836%,
